Inconclusive results are not listed. Active and inactive are the calls of the source. Unless noted, calls follow the shape of the dose curve; as a rule, active = well fitted curve in the direction sought with a large enough effect; inconclusive = small, poorly fitted or top-dose-only effect, or another doubt; inactive = no such curve, though single readings can be large; an effect the other way counts as inactive or inconclusive.
Key:
[1] = target: Calcium and integrin-binding protein 1 (Homo sapiens) (UniProt Q99828); test: Primary qHTS for Identification of Calcium Integrin Binding Protein 1 (CIB1) Competitor (AID 1508620);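 also: GST tagged CIB1 binding a fluorescein labelled alphaIIb integrin peptide tracer; top concentration of the series differs between compounds; % is scaled to controls: 0 for no effect and ±100 for the full control effect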
Method in brief: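 Fluorescence polarization competition: GST-tagged CIB1 (1 uM final) preincubated with compound 15 min at room temperature, then FITC-labelled alphaIIb peptide (100 nM final) added. After 15 min at room temperature, polarization read at Ex 480/Em 540.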

[2] = target: Cytochrome P450 1A2 (Homo sapiens) (UniProt P05177); test: p450-cyp1a2 (AID 410; calls by dose curve; also: potency is read from the fitted curve at half-maximal effect)
Method in brief: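 Inhibition was calculated relative to 57 uM furafylline (full inhibition). The reaction used human CYP1A2 at 20nM with Luciferin-ME at its Km, 100uM, driven by an NADPH-regenerating system for 60 min at room temperature.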

[3] = target: Glucocorticoid receptor (Homo sapiens) (UniProt P04150); test: GR-EFC Redistribution (AID 451; calls by dose curve; also: potency is read from the fitted curve at half-maximal effect); settings: CHO-K1 GR-EFC translocation, beta-gal luminescence, 2 h
Method in brief: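 CHO-K1 cells expressing nuclear EA and GR-ED fragments of b-gal; compounds titrated up to 46 uM final, 2 h at 37 C. GR nuclear translocation read as complemented b-gal luminescence after 1 h RT detection.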

[4] = target: Mitogen-activated protein kinase 10 (Mus musculus) (UniProt Q61831); test: JNK3 AlphaScreen Assay (AID 530; active = well fitted curve in either direction with a large enough effect, not every such curve was filed as active;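 also: kinase came from lysate of stimulated human HepG2 cells; signal reports phosphorylation of biotinylated GST-cJun 1-79 at Ser73 with 10 µM ATP; % is scaled to controls: 0 for no effect and ±100 for the full control effect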)
Method in brief: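 qHTS format: compounds tested as titrations against IL-1beta/TNF-alpha-activated HepG2 lysate JNK3 with biotin-GST-cJun substrate and 10 uM ATP at room temperature. Loss of anti-phospho-cJun AlphaScreen signal indicates inhibition.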

[5] = target: Cytochrome P450 3A4 (Homo sapiens) (UniProt P08684); test: qHTS Assay for Activators of Cytochrome P450 3A4 (AID 885); also: nearly all actives have a fitted effect of over 65% in size
Method in brief: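 Quantitative HTS format: compounds preincubated with 20nM human CYP3A4 and Luciferin-PPXE substrate at KM, reaction started by NADPH regeneration, stopped after 60 min, luciferase luminescence read 20 min later.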

[6] = Confirmation and Secondary Assay for Modulators of Hemoglobin Beta Chain Splicing at IVS2 654 locus (AID 910);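 also: HeLa cells stably carrying EGFP split by mutant beta-globin IVS2-654 intron; % of control where 0% means no effect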
Method in brief: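 HeLa cells stably expressing EGFP interrupted by β-globin IVS2-654 intron, seeded overnight in Opti-MEM/2% FCS, then treated 2 days at 37 °C. Restored splicing read as total peak GFP intensity per well by laser scanning cytometry (488 nm excitation, 500–520 nm emission); 500 nM antisense PNA as control.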

[7] = Confirmation and Secondary Assay for Modulators of Hemoglobin Beta Chain Splicing at IVS2 705 locus (AID 930);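 also: HeLa cells stably expressing the EGFP-705 splicing reporter; GFP fluorescence per well restored by corrected splicing of the IVS2-705 intron in EGFP; % of control where 0% means no effect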
Method in brief: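 Fluorescence gain (488 nm laser, 500-520 nm PMT) reflects restored correct splicing of a mutant IVS2-705 intron inside EGFP in stably transfected HeLa cells after 2-day compound treatment.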

[8] = qHTS Assay for Lipid Storage Modulators (AID 1519; calls by dose curve); settings: Drosophila S3 cells, BODIPY lipid droplet/cell ratio, laser cytometry, cells loaded with oleic acid
Method in brief: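 Cells seeded at 5,000 per well were treated with compounds over a concentration series and loaded with oleic acid (400 uM, as added). Lipid droplet fluorescence (488 nm excitation, 500-530 nm channel) was read by laser-scanning cytometry and normalized to 20 uM Triacsin C.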

[9] = target: Ubiquitin carboxyl-terminal hydrolase 1 (Homo sapiens) (UniProt O94782); test: Inhibitors of USP1/UAF1: Pilot qHTS (AID 504865);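 also: rhodamine fluorescence freed from ubiquitin-rhodamine substrate followed over time; top concentration of the series differs between compounds; % is scaled to controls: 0 for no effect and ±100 for the full control effect; nearly all actives have a fitted effect of over 35% in size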
Method in brief: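 Deubiquitinase activity followed as kinetic rhodamine fluorescence release from 150 nM Ub-Rho. 1 nM USP1/UAF1 with compound, after 15 min room-temperature preincubation, in HEPES pH 7.8 buffer containing TCEP, EDTA, BSA and Tween-20.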

[10] = Primary qHTS for small molecule stabilizers of the endoplasmic reticulum resident proteome: Secreted ER Calcium Modulated Protein (SERCaMP) assay (AID 1508630); also: % is scaled to controls: 0 for no effect and ±100 for the full control effect
Method in brief: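 GLuc-SERCaMP-expressing SH-SY5Y cells, pretreated 16 h with compound, are challenged with thapsigargin to empty ER calcium stores; after 4 h, coelenterazine is added directly to the medium and luminescence is imaged.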

[11] = target: Lysosomal acid glucosylceramidase (Homo sapiens) (UniProt P04062); test: Glucocerebrosidase-p2 (AID 348; in the data active = potency below about 10 µM; also: potency is read from the fitted curve at half-maximal effect); settings: purified GBA, blue fluorogenic substrate, 40 min
Method in brief: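 Compounds titrated from 0.6 nM upwards against 0.2 nM enzyme in pH 5.9 citric acid/KH2PO4, taurocholate, tween-20; blue fluorogenic substrate 80 uM, 40 min room temperature, stopped and read Ex 365/Em 440 for AC50.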

[12] = AP1 Signaling Pathway (AID 357; active = well fitted curve in either direction with a large enough effect, not every such curve was filed as active;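 also: ME-180 reporter cells stimulated with EGF at its EC50 level; % is scaled to controls: 0 for no effect and ±100 for the full control effect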); settings: ME-180 (cervical carcinoma) AP-1-bla reporter, EGF-induced, beta-lactamase ratio, 5 h; at 7.69 µM (top of the series) unless noted
Method in brief: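 Read-out was the 460nm/530nm emission ratio (excitation 405nm) after CCF4 loading for 2.5 hours at room temperature. Cells carried an AP-1-driven beta-lactamase reporter, were stimulated with EC50 EGF plus compound for 5 hours, and AC50 values came from titrations.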

[13] = target: Glucocorticoid receptor (Homo sapiens) (UniProt P04150); test: GR-GFP Redistribution (AID 450;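 active = compounds whose dose series gives a full or clear partial fitted curve of increased nuclear translocation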; also: potency is read from the fitted curve at half-maximal effect); settings: U2OS GR-GFP nuclear translocation, laser cytometry, 2 h
[14] = target: Dual specificity protein kinase CLK4 (Homo sapiens) (UniProt Q9HAZ1); test: qHTS Assay for Inhibitors of CDC-like Kinase 4 (Kinase-Glo Assay) (AID 1770); also: potency is read from the fitted curve at half-maximal effect; nearly all actives have a fitted effect of over 65% in size
Method in brief: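 Luminescent ATP-depletion read-out (Kinase-Glo) after 4.5 h room-temperature reaction of Clk4 (25 nM final) with RS peptide (100 uM) and ATP (1 uM), pH 7.5 Tris buffer with MgCl2 and DTT.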

[15] = target: Dual specificity protein kinase CLK4 (Homo sapiens) (UniProt Q9HAZ1); test: qHTS Assay for Inhibitors of CDC-like Kinase 4 (ADP-Glo Assay) (AID 1771); also: potency is read from the fitted curve at half-maximal effect; nearly all actives have a fitted effect of over 70% in size
Method in brief: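 Kinase reaction: Clk4 at 25 nM, RS repeat peptide substrate at 100 uM, ATP at 1 uM, 1 hr, room temperature. Product ADP detected as luciferase signal via ADP-Glo.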

[16] = target: Dual specificity protein kinase CLK4 (Homo sapiens) (UniProt Q9HAZ1); test: qHTS Assay for Inhibitors of CDC-like Kinase 4 (ADP-FP Assay) (AID 1795); also: potency is read from the fitted curve at half-maximal effect; nearly all actives have a fitted effect of over 60% in size
Method in brief: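 Kinase activity was measured as ADP production using Transcreener orange tracer (4 nM) and ADP antibody (1 ug/mL) fluorescence polarization, with ADP calculated from a calibration curve. The 1 h reaction contained 6.25 nM Clk4, 1 uM ATP and 100 uM RS peptide at pH 7.5 with Mg2+.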

[17] = target: Rap guanine nucleotide exchange factor 3 (Homo sapiens) (UniProt O95398); test: Confirmatory qHTS for antagonist of cAMP-regulated guanine nucleotide exchange factor 3 (EPAC1) (AID 1645880);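 also: plate controls were DMSO only for no effect and full effect of the ATA control for full effect; nearly all actives have a fitted effect of over 55% in size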
Method in brief: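 Nucleotide exchange uses 100 nM EPAC1, 250 nM RAP1B-BODIPY-GDP and 50 uM GDP, with compounds in a concentration-titration series. After 5 min at room temperature, fluorescence (480 nm ex/540 nm em) is read every 5 min for 30 min. Data are normalized to control ATA and DMSO.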

[18] = target: Rap guanine nucleotide exchange factor 3 (Homo sapiens) (UniProt O95398); test: Confirmatory qHTS for agonist of cAMP-regulated guanine nucleotide exchange factor 3 (EPAC1) (AID 1645881);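 also: EPAC1 catalysed release of BODIPY-GDP from Rap1B seen as fluorescence loss; 100% = effect of cAMP agonist control; nearly all actives have a fitted effect of over 75% in size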
[19] = target: Rap guanine nucleotide exchange factor 4 (Homo sapiens) (UniProt Q8WZA2); test: Confirmatory qHTS for agonist of cAMP-regulated guanine nucleotide exchange factor 4 (EPAC2) (AID 1645884);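 also: nucleotide exchange releases bodipy-GDP from Rap1 and this lowers its fluorescence; % is scaled to controls: 0 for no effect and ±100 for the full control effect; nearly all actives have a fitted effect of over 65% in size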
[20] = target: Rap guanine nucleotide exchange factor 4 (Homo sapiens) (UniProt Q8WZA2); test: Confirmatory qHTS for antagonist of cAMP-regulated guanine nucleotide exchange factor 4 (EPAC2) (AID 1645885); also: % is scaled to controls: 0 for no effect and ±100 for the full control effect; nearly all actives have a fitted effect of over 25% in size

Chain of Calcium and integrin-binding protein 1 (Homo sapiens) (Q99828 whole entry, looked up): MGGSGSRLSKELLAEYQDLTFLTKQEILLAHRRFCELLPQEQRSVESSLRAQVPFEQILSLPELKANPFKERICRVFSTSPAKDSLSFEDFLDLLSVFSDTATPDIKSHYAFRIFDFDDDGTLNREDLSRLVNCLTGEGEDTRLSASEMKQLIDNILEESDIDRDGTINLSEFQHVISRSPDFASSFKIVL
Chain of Glucocorticoid receptor (Homo sapiens) (P04150 whole entry, looked up, the tested form may be a part): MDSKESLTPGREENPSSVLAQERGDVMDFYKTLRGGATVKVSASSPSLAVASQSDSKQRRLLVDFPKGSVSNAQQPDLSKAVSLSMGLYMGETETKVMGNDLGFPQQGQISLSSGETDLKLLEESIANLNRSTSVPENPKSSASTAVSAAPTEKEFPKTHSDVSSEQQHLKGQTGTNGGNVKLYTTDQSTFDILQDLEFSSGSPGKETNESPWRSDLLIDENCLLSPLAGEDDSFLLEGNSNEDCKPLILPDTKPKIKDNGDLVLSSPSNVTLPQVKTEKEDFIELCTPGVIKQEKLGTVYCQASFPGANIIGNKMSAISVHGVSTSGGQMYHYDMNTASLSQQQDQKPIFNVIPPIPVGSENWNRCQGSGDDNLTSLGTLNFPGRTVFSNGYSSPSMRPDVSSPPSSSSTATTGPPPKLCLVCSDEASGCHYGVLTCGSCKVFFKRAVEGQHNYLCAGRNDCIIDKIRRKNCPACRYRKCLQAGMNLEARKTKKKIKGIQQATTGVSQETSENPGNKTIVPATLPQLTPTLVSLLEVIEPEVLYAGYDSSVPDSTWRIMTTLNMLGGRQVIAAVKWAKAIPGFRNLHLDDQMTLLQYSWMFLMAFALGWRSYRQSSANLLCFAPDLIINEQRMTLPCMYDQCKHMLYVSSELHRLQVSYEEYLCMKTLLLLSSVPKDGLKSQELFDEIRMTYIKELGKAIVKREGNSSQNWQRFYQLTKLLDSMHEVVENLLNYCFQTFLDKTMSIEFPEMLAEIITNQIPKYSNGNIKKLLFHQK
Chain of Dual specificity protein kinase CLK4 (Homo sapiens) (Q9HAZ1 whole entry, looked up): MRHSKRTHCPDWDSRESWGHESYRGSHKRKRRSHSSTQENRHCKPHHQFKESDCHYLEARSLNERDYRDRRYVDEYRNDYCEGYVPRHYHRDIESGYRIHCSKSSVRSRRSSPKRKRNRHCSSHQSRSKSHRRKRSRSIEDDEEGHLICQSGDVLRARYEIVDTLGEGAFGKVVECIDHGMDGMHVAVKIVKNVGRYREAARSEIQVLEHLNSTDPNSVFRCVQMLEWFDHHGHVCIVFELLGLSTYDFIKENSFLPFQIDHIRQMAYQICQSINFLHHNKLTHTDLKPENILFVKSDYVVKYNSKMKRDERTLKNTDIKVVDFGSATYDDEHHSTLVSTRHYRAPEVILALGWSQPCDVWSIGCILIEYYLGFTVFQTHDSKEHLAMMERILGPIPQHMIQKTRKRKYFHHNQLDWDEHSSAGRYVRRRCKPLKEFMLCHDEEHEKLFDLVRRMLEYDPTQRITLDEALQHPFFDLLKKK
Chain of Cytochrome P450 3A4 (Homo sapiens) (P08684 whole entry, looked up): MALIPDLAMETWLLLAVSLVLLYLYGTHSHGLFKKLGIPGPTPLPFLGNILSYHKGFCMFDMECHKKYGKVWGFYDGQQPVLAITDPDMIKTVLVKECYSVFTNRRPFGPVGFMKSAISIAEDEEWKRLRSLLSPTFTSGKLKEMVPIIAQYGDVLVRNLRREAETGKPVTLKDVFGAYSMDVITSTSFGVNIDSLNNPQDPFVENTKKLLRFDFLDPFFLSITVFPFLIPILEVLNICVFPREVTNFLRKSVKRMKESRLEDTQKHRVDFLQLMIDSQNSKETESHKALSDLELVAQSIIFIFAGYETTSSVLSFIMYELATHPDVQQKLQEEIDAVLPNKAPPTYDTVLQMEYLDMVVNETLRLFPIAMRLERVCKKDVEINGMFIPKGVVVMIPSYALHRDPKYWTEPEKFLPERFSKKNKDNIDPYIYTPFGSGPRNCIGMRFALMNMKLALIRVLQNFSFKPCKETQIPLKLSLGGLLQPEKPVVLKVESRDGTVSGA
Chain of Rap guanine nucleotide exchange factor 3 (Homo sapiens) (O95398 whole entry, looked up): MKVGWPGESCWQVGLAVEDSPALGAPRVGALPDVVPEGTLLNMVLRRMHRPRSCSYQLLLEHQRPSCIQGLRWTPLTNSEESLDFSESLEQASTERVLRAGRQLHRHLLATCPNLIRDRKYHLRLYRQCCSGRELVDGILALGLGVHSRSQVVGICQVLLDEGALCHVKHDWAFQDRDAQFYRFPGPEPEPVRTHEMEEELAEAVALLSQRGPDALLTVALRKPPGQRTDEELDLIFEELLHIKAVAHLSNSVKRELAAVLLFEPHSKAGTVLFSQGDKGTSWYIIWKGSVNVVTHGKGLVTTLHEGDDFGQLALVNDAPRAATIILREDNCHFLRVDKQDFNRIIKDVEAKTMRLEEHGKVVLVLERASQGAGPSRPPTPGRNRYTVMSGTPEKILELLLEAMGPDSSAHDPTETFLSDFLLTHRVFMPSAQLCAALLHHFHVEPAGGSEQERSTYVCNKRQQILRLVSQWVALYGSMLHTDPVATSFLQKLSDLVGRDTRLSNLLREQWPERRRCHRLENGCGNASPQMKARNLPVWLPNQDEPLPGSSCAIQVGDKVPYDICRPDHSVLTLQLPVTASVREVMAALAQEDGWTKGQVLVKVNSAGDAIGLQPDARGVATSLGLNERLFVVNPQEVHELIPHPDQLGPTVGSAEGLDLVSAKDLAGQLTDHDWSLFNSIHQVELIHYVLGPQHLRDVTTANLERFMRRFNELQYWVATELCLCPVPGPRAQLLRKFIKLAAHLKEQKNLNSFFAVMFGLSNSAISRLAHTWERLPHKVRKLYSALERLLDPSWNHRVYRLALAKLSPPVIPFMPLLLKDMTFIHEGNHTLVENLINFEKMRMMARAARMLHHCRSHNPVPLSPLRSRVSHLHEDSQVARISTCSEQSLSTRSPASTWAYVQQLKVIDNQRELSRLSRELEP
Chain of Cytochrome P450 1A2 (Homo sapiens) (P05177 whole entry, looked up): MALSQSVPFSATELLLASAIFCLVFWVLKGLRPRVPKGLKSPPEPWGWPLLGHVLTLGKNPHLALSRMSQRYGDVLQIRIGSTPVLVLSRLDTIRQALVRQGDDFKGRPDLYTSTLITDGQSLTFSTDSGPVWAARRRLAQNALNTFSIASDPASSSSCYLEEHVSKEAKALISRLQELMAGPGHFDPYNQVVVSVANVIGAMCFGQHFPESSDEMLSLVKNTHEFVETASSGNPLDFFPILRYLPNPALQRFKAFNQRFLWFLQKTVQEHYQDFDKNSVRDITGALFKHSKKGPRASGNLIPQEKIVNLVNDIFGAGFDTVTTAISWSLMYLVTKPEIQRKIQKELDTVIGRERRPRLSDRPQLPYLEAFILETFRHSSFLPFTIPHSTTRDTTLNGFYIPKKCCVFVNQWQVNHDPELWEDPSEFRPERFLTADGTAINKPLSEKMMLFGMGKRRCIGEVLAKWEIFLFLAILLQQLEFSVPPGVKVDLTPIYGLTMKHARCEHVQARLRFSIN
Chain of Rap guanine nucleotide exchange factor 4 (Homo sapiens) (Q8WZA2 whole entry, looked up): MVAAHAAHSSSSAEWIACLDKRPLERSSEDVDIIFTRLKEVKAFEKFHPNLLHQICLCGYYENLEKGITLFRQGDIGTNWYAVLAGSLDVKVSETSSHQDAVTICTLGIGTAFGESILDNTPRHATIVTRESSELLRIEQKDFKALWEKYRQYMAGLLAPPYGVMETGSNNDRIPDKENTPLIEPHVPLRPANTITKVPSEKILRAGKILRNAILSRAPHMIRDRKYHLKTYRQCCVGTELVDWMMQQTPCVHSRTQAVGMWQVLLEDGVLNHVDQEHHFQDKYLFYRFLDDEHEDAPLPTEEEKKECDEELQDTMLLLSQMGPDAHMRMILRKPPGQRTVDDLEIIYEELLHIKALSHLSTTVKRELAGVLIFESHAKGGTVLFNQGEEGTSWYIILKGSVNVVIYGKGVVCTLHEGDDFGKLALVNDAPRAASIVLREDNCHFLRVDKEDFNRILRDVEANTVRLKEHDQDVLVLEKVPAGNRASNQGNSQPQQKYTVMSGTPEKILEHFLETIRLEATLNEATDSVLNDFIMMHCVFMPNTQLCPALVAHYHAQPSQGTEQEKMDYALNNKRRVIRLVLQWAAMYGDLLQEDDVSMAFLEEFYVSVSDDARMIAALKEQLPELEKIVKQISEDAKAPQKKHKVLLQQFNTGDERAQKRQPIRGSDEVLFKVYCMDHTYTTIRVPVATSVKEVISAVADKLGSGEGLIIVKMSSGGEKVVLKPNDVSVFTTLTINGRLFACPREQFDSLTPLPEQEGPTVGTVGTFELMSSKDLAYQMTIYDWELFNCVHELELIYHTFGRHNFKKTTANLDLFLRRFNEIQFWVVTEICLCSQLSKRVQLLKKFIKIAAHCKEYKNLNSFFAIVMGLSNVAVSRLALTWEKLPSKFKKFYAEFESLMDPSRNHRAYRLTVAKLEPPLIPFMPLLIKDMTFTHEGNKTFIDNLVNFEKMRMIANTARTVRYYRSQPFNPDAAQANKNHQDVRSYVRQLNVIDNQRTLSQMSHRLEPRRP
Chain of Lysosomal acid glucosylceramidase (Homo sapiens) (P04062 whole entry, looked up): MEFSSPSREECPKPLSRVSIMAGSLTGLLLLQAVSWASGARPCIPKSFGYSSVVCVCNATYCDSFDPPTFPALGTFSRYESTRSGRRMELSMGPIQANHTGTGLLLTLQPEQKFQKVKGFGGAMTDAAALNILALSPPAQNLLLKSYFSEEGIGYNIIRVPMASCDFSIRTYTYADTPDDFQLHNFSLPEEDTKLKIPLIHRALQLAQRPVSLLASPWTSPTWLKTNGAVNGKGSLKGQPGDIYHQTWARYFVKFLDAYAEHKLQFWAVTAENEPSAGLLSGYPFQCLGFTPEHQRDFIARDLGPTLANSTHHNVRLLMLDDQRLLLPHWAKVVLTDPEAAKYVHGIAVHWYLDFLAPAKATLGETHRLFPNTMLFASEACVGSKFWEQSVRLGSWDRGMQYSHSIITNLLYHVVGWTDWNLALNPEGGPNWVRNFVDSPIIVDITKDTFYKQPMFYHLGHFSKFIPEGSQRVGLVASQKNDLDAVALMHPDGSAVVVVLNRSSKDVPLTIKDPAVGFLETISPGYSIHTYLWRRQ

N#Cc1c(-c2ccc(C(F)(F)F)cc2)no[n+]1[O-]
inactive: Potency [1]

Cc1cccc(CNc2ncnc3ccc(-c4cccnc4)cc23)c1
-7.82%: max response ([8]; measured here: cell count channel max response)
active: Potency [2] 316 nM
-4.88%: max response ([8]; measured here: lipid channel max response)
inactive: Potency [3] > 46000 nM | outcome [4] | Potency [5] | outcome [6] | outcome [7] | activity change, negative = inhibition ([8]; at 57.5 µM (top of the series)) 2.99% | Potency [9] | Potency [1] | Potency [10]

CN(Cc1ccco1)c1ncnc2ccc(-c3ccoc3)cc12
inactive: Potency [11] > 11400 nM | activity change, negative = inhibition [12] -16.7% | Potency [13] > 46000 nM | Potency [3] > 46000 nM | outcome [4] | Potency [5] | Potency [9] | Potency [1] | Potency [10] | Potency [17] | outcome [18] | outcome [19] | Potency [20]
active: Potency [2] 2510 nM | Potency [14] 112 nM | Potency [15] 112 nM | Potency [16] 50.1 nM

— PubChem BioAssay (NCATS)
